Bioassay records deposited in PubChem BioAssay by Johns Hopkins Ion Channel Center.
KCNQ2 inh = KCNQ2 (rat) channel inhibition; AID 2156; CHO-K1 KCNQ2, FluxOR thallium flux, 20 min; active compounds read low; O88943; hit rate 1.1% among 310,000; B-score at 10 µM;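 active = fluorescence ratio B-score at most minus 3 library SDs, with starting brightness B-score within 2 library SDs, cut at about -5.5 in these data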
Target sequence (O88943 whole entry, looked up): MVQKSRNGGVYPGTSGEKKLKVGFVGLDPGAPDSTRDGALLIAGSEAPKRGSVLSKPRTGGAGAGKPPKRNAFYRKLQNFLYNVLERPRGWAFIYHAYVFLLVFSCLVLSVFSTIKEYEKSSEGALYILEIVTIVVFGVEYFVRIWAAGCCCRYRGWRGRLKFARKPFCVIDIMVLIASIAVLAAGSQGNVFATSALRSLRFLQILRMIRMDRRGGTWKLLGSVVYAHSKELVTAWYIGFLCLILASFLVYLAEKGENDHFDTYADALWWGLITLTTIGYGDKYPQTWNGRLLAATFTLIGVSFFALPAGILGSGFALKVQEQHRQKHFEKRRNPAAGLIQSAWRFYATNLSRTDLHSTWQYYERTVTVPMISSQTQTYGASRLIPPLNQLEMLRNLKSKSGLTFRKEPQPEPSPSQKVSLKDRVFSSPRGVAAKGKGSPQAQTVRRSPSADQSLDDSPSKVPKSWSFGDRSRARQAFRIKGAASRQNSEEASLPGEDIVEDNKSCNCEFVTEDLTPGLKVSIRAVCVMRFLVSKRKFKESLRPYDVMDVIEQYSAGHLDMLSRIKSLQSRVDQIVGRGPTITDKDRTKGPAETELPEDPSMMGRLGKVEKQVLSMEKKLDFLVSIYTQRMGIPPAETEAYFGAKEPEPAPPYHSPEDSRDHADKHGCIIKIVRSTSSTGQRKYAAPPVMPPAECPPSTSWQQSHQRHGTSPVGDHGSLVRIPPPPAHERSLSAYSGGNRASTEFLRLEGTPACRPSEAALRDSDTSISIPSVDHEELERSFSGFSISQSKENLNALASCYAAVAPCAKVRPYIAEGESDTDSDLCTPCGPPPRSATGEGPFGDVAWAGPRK
KCNQ2 enhance = KCNQ2 (rat) channel potentiation. hit rate 0.54% among 310,000. CHO-K1 KCNQ2, FluxOR thallium flux fluorescence; active compounds read high. B-score at 10 µM. AID 2239. O88943;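 active = fluorescence ratio B-score at least 3 SD of library B-scores, with initial fluorescence B-score within 3 of them, cut at about 5.3 in these data; same plate scores as AID 2156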;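 also: B-score of peak minus minimum over baseline fluorescence ratio after K+ and Tl+ stimulus; positive B-score means potentiation of KCNQ2 with more thallium influx and brighter signal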
Numbers without * were called inactive; i = inactive; . = not tested or not shown. This is a sample that favours compounds with a hit; in the whole collection about 1.6% have one here.

SMILES	KCNQ2 inh	KCNQ2 enhance
CCCCC(=O)OCc1nc(N)nc(Nc2ccccc2C)n1	i	1.1
COc1ccc(OCC(=O)NC(=S)N2CCCc3ccccc32)cc1	i	.
O=C(/C=C/c1cccnc1)c1ccc(O)cc1	i	.
Cc1cc(C)c2sc(N(CCCN(C)C)C(=O)c3ccc(S(=O)(=O)N4CCc5ccccc5C4)cc3)nc2c1	i	.
COC(=O)C1=C(C)N(Cc2ccccc2)C(=O)N[C@H]1c1ccccc1	i	.
CC(CC(=O)NCC1CCCO1)c1ccccc1 (stereo not drawn)	i	.
O=c1c2ccccc2[nH]c(=S)n1C1CCCCC1	i	.
CC(C)(C)N(NC(=O)OCc1ccccc1)C(=O)c1ccccc1Cl	i	7.7*
CC(C)C[C@H]1CN=C(Nc2ccccc2)N1CCCC1CCCCC1	-5.6*	-5.6
CN(C(=O)COc1cc(=O)n(C)c2ccccc12)c1ccc(Cl)cc1	i	.
O=C(CCn1c(=O)c2cccn2c2ccccc21)Nc1ccc(F)cc1	i	.
CSCCC(NC(=O)COc1ccccc1)C(=O)OCC(=O)c1ccccc1 (stereo not drawn)	i	.
COC(=O)C(CC(=O)c1ccc(Br)cc1)n1nc(C)cc1C (stereo not drawn)	i	0.49
CN1CCN(c2ccc(S(=O)(=O)N3CCCCC3)cc2NC(=O)Cc2ccc(Cl)cc2)CC1	i	0.03
C=C(C)COc1ccc(-c2nc(N)nc(C)c2-c2ccc(OC)cc2)c(O)c1	i	.
CC(=O)c1cccc(NC(=O)CCCCCn2nnc3ccccc3c2=O)c1	i	.
Fc1ccc(-n2cc(-c3ccccc3)c3c(NN4CCOCC4)ncnc32)cc1	i	0.01
CN(C(=O)c1ccccc1C(=O)OCC(=O)c1ccc(Br)cc1)c1ccccc1	i	.
O=C(/C=C/c1ccc(F)cc1)N1CCN(c2ccccn2)CC1	i	0.01
COc1cc(SC)ccc1C(=O)OCC(=O)N1CCN(C(C)=O)CC1	i	0.18
Cc1cccn2c(/C=N/OCc3cccc(F)c3)c(-c3ccc(Cl)cc3)nc12	i	.
O=C(COC(=O)CC(c1ccccc1)c1ccccc1)Nc1ccc(F)c(F)c1	-8.1*	-8.1
COc1cc(/C=N/NC2=NC(C)(C)Cc3ccccc32)cc(OC)c1OC	-5.6*	-5.6
O=[N+]([O-])c1cccc(N/N=C/c2cc([N+](=O)[O-])ccc2O)c1	i	1.3
COc1ccc(/C=C(/C(=O)Nc2ccccc2C(=O)NC(C)C)c2ccccc2)cc1	-7.9*	-7.9
SMILES	KCNQ2 inh	KCNQ2 enhance
Fc1cccc(CN2CCN(c3nc4nonc4nc3NC3CC3)CC2)c1	i	0.18
COc1ccccc1C(=O)NC(=S)NNC(=O)c1sc2ccccc2c1Cl	i	23*
COC(=O)C1=C[C@@H](C(=O)OC)[C@@H]2C3=C(C(=O)[C@]2(C)NC(=O)c2ccccc2)[C@H](C)n2c(=O)n(-c4ccccc4)c(=O)n2[C@@H]3C1	i	0.1
Cc1cc(C)c(S(=O)(=O)N2CCC(C(=O)NCc3ccco3)CC2)c(C)c1	i	.
O=c1cc2c(nn1Cc1c(Cl)cccc1Cl)-c1ccccc1CC2	i	1.6
CC(NC(=O)Nc1ccc(Cl)cc1)c1ccccc1 (stereo not drawn)	i	.
Cc1sc2ncnc(N3CCC(C(=O)N(CC(C)C)c4nc5ccccc5s4)CC3)c2c1C	-6.2*	-6.2
Cc1cc(C)c(S(=O)(=O)/N=C2\C=C(NS(=O)(=O)c3ccccc3)C(=O)c3ccccc32)c(C)c1	-5.7*	-5.7
COc1ccc(CCN(Cc2nc(-c3ccccc3)no2)Cc2nc(-c3ccccc3)no2)cc1OC	-6.2*	-6.2
Cc1nn(-c2ccccc2)c(Cl)c1/C=C1\SC(=S)N(CCCCCC(=O)O)C1=O	i	1.5
COC(=O)c1ccc(COc2ccccc2/C=C(\C#N)C(=O)Nc2c(C)cc(C)cc2C)cc1	-7.2*	-7.2
O=C(NCCCN1CCCC1=O)c1cc(-c2cccnc2)nc2ccc(Cl)cc12	-6.5*	-6.5
CC(C)(C)c1csc(N/N=C/c2cccnc2)n1	i	1.5
O=C1NC2(Nc3ccccc31)C(=O)Nc1ccc(Br)cc12 (stereo not drawn)	-6.2*	-6.2
O=C(Cc1ccccc1)NN1C(=O)C2C3C=CC(C3)[C@@H]2C1=O (stereo partly drawn)	i	1.1
CCCN(Cc1cc2cc(C)ccc2[nH]c1=O)C(=O)c1cccc([N+](=O)[O-])c1	i	.
CCN(CC)c1c([N+](=O)[O-])c(=O)n(C)c2ccccc12	i	.
CCOc1ccc(S(=O)(=O)N2CCOCC2)cc1NC(=O)CSC(=S)N1CCCC1	i	.
Cc1[nH]n(-c2ccc(Cl)cc2)c(=O)c1/C=N/c1nnc(-c2ccccc2)s1	i	20*
O=C(CCCNC(=O)/C(=C/c1ccccc1F)NC(=O)c1ccccc1)OCc1ccccc1	i	.
CCc1ccc(NC(=O)[C@H](Cc2c[nH]c3ccccc23)NC(=O)[C@@H]2Cc3ccccc3CN2)cc1	i	.
CCNc1ccc(C2(O)C(=O)c3ccccc3C2=O)cc1	i	.
CCOc1cc(C=O)ccc1OS(=O)(=O)c1ccc(NC(C)=O)cc1	i	0.01
COC(CNC(=O)CCc1c(C)nc2c(c(C)nn2-c2ccc(C)cc2)c1C)OC	i	0.93
CN(CC(=O)Nc1ccccc1Br)C(=O)c1cccnc1Nc1cccc(C(F)(F)F)c1	i	.
SMILES	KCNQ2 inh	KCNQ2 enhance
CC(=O)c1nnn(-c2nc(N)nc(N(c3ccccc3)c3ccccc3)n2)c1C	i	0.29
O=C1c2cccc3cccc(c23)C(=O)N1CCN1CCN(CC(O)COCc2ccc(Cl)cc2)CC1 (stereo not drawn)	-5.7*	-5.7
C[C@@H](CSc1ccccc1)CN1CC[C@H](C(C)(C)C)CCC1=O	-7.2*	-7.2
CC(NC(=O)C1CCCC1)c1ccc2c(c1)OCCO2 (stereo not drawn)	i	1.8
CC1Cc2ccccc2N1C(=S)NC(=O)c1ccco1 (stereo not drawn)	i	3.1
O=C(C1=C[C@@H](C2CCCCC2)C[C@@H](OCCCCO)O1)N1CCN(Cc2ccccc2)CC1	-5.7*	-5.7
CCOC(=O)c1oc2ccccc2c1NC(=O)CCl	i	.
Cc1ccc(S(=O)(=O)N2CCCC2C(=O)NCc2ccccc2Cl)cc1 (stereo not drawn)	-6.6*	-6.6
COc1ccc(NC(=O)N(Cc2cccnc2)Cc2ccccc2Cl)c(OC)c1	-5.8*	-5.8
O=C(CSc1nc(O)cc(=O)n1-c1ccccc1)Nc1ccc(Br)cn1	i	0.02
COC(CN(C)C(=O)c1ccc2c(c1)NC(=O)c1ccccc1S2)OC	i	0.34
Cc1nc2c(c(C)nn2-c2ccccc2)c(C)c1CCC(=O)Nc1ccc(CN2CCCC2)cc1	-6.1*	-6.1
Cc1ccc(NS(=O)(=O)c2c(C)noc2C)cc1	i	0.61
Cn1c(=O)c(C(=O)NCc2ccccc2Cl)c(O)c2ccccc21	i	.
Cc1ccc(C(=O)Nc2ccccc2-c2ccccc2)cc1S(=O)(=O)Nc1cccc(C)c1C	-7.9*	-7.9
O=C(O)c1cc(S(=O)(=O)Nc2ccccc2Cc2ccccc2)ccc1Cl	-8.1*	-8.1
CC(Oc1ccc2ccccc2c1)C(=O)NNC(=O)Nc1ccccc1F (stereo not drawn)	i	.
Cc1onc(-c2c(Cl)cccc2Cl)c1CO/N=C(\C#N)c1c(Cl)cccc1Cl	-5.5*	-5.5
O=C(Nc1scc(-c2ccccc2)c1C(=O)O)c1ccccc1F	i	.
CN(c1ccc([N+](=O)[O-])cc1C(N)=O)C1CCCCC1	i	0.28
CCCCCCCCC(=O)N/N=C/c1ccccn1	i	1.8
